Compound activity: PubChem BioAssay, The Scripps Research Institute Molecular Screening Center
A selection: hits, their analogues and other compounds. The true share with any hit is near 2.5%.
LEDGF integ inh – blocks HIV-1 LEDGF/p75-dependent DNA integration. TR-FRET IN-LEDGF/p75 DNA integration, Eu/Cy5. inhibition, % at 3.7 µM. 370,000 tested, 0.64% active;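 active = inhibition above the screen-wide mean plus 3 SD, cut at about 13% in these data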;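 note: signal is the Cy5 over europium emission ratio at 671 and 618 nm; 0% = plate median of compound wells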
PRMT1 FP inh – blocks human protein arginine methyltransferase 1 | Q99873 | inhibition, % at 2.79 µM | recombinant PRMT1, activity-based probe fluorescence polarization | 370,000 tested, 1.3% active | AID 652257;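 active = inhibition above about 21% made by adding two undisclosed values, limit read from the data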
UHRF1 binding – UHRF1 methyl-DNA binding inhibition; UHRF1 binding to methylated oligo, TR-FRET; inhibition, % at 4.4 µM; 370,000 tested, 0.75% active; AID 687016; in the data active = inhibition above about 21%;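 note: UHRF1 SRA domain binding a hemimethylated CpG hairpin DNA probe; 0% = median of test compound wells and 100% = reference inhibitor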
MBD2 inh – inhibitors of human MBD2 binding to methylated oligonucleotide. Q9UBB5. AID 686964. 370,000 tested, 0.31% active. TR-FRET. inhibition, % at 4.4 µM; in the data active = inhibition above about 13%
Target sequence (Q9UBB5 whole entry, looked up): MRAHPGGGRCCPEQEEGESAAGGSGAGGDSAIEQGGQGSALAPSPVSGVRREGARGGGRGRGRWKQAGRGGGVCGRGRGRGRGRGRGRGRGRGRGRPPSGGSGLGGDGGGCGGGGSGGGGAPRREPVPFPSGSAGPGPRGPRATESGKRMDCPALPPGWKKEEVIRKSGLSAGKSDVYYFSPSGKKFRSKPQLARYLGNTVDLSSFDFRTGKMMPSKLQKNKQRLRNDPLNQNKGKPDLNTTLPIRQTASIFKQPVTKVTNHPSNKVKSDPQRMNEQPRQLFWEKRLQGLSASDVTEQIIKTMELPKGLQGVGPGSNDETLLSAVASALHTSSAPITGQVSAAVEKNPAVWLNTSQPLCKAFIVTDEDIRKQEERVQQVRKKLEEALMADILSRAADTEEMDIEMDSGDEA
IN multimer act – activates HIV-1 integrase multimerization in LEDGF counter-screen | 2,000 tested, 17% active | activation, % at 7.7 µM | shares compounds with LEDGF integ inh | TR-FRET HIV-1 integrase multimerization, biochemical | AID 1053131; in the data active = activation above about 8.9%
TR-FRET interf – TR-FRET optical interference, LEDGF/p75 integration counter-screen. shares compounds with LEDGF integ inh. TR-FRET optical interference counterscreen, HIV-1 IN multimerization. inhibition, % at 7.7 µM. 2,000 tested, under 10 active. AID 1053135;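 active = inhibition above the mean over all tested compounds plus 3 SD, which no compound reached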;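 note: 0% = integrase with antibodies and DMSO and 100% = antibodies without integrase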
LEDGF integ conf – confirmation of HIV-1 LEDGF/p75-dependent integration inhibitors | 2,000 tested, 36% active | shares compounds with LEDGF integ inh | AID 1053136 | TR-FRET LEDGF/p75-dependent HIV-1 integration, biochemical | inhibition, % at 3.7 µM; in the data active = inhibition above about 14%
Starred values were filed as active, the others as inactive; x = not tested or not shown.

SMILES | LEDGF integ inh | PRMT1 FP inh | UHRF1 binding | MBD2 inh | IN multimer act | TR-FRET interf | LEDGF integ conf
CC1=C(C(=O)N2CCCCCC2)CC(CC(=O)NCC2CCCCC2)C(=O)N1Cc1ccc(F)cc1 (configuration not stated) | 1 | 2 | -2 | -6 | x | x | x
C[C@@H]1C=C(C(=O)NCc2ccccc2)O[C@H](OCc2ccc(CO)cc2)C1 | 16* | 7 | 22* | 9 | 0 | 2 | 1
Cc1ccc(CCC(=O)Nc2ccc([N+](=O)[O-])cc2)o1 | -8 | 4 | 13 | 3 | x | x | x
COCCN1C(=O)CN(S(C)(=O)=O)CC1(C)C(=O)NCc1ccccc1 (configuration not stated) | 14* | -2 | 0 | 1 | 0 | -1 | -1
CC(=O)N1CCN(c2ccc(NCc3ccco3)cc2)CC1 | 21* | 6 | 1 | -1 | 4 | -19 | -5
Cn1c(=O)c2c(-c3ccccc3)n(-c3cccc(O)c3)cc2n(C)c1=O | -5 | 16 | -2 | -1 | x | x | x
O=C(c1ccc2c(=O)n3c(nc2c1)CCCCC3)N1CCc2ccccc21 | 1 | -4 | -4 | -3 | x | x | x
C=CCn1c(SCc2cc(=O)n3ccsc3n2)nnc1C1CCCCC1 | 15* | 0 | 10 | 4 | 6 | -29 | 2
Cc1cc(S(=O)(=O)n2cnc3cc([N+](=O)[O-])ccc32)ccc1Cl | -1 | 3 | 2 | -1 | x | x | x
CCOC(=O)C1(C)CCCN(C(=O)c2ccc(F)cc2Cl)C1 (configuration not stated) | 0 | -3 | -1 | -1 | x | x | x
CN(C)c1ccc(N/C(N)=N/c2nc(C(F)(F)F)cc(C(F)(F)F)n2)cc1 | 3 | 8 | -1 | 6 | x | x | x
CCc1ccc(OCCCCN(C)Cc2ccccc2)cc1 | -9 | 0 | 1 | 2 | x | x | x
COc1ccc(NC(=O)CN(C)C(=O)C2=NN(c3ccccc3)C(=O)CC2)cc1 | -3 | 2 | 2 | 3 | x | x | x
CCOC(=O)/C=C/C(=O)OCC(=O)Nc1cccc(Cl)c1Cl | -2 | 5 | 2 | 2 | x | x | x
CCOc1cc(/C=C2\C(=O)N(CCC#N)N=C2C)ccc1OCC(N)=O | 15* | 0 | 15 | 5 | -3 | 10 | -1
O=c1c2c([N+](=O)[O-])cc([N+](=O)[O-])cc2nc2ccccn12 | 25* | 0 | 5 | -12 | -1 | 3 | 19*
COc1ccc(NC(=S)N(CCc2c(C)[nH]c3ccc(C)cc23)Cc2cccs2)cc1 | 0 | 1 | -3 | 1 | x | x | x
CN(C)/C=C/C1=CC(=O)CC(C)(C)C1 | -3 | 1 | 2 | -1 | x | x | x
O=S(=O)(Nc1ccc(Cc2ccncc2)cc1)N1CCCC1 | 25* | 0 | -1 | -1 | 1 | -5 | 2
Cc1cc(C)nc(SCCN(C)C)n1 | -2 | 0 | -1 | 2 | x | x | x
Cc1cc(C)n(-c2nc3ccccc3nc2NCCc2ccccc2)n1 | 21* | 0 | 2 | 0 | 0 | 0 | 2
COc1cc(NC(=O)c2cc(Cl)ccc2Cl)ccc1-c1cc2ccccc2oc1=O | 35* | -3 | -4 | -4 | 1 | -6 | -3
N=c1c(C(=O)NCCc2ccccc2)cc2c(=O)n3ccccc3nc2n1Cc1ccco1 | 17* | 3 | -4 | -2 | 2 | -8 | 11
Nc1ccccc1C(O)(Cc1ccccc1)c1ccccc1 (configuration not stated) | 87* | 6 | 2 | 2 | 0 | 1 | -3
COCCCC1CCN(C(=O)C2CCC(=O)N(CCCc3ccccc3)C2)CC1 (configuration not stated) | 20* | 5 | 2 | -3 | 2 | -6 | 2
SMILES | LEDGF integ inh | PRMT1 FP inh | UHRF1 binding | MBD2 inh | IN multimer act | TR-FRET interf | LEDGF integ conf
COC(=O)C1=C(N)N(c2ccc(F)cc2)C2=C(C(=O)CCC2)C1c1ccc2c(c1)OCO2 (configuration not stated) | 18* | 2 | 4 | -2 | 0 | 0 | -10
CN(C)CCNC(=O)c1sc2cccc(F)c2c1Cl | 5 | -6 | -5 | -9 | x | x | x
Cc1noc(C)c1COc1ccc(C(=O)N2CCC(C(N)=O)CC2)cc1 | 8 | -8 | -1 | -1 | x | x | x
COc1ccc2c(c1)Cc1sc(NC(=O)c3ccco3)nc1-2 | 38* | 13 | -5 | -6 | 6 | -20 | 3
O=Cc1ccc(/C=C2\c3ccccc3C(=O)N2c2ccccc2)o1 | 38* | 18 | 7 | -5 | 2 | -10 | 20*
O=C(COC(=O)c1ccc(O)cc1O)NC1CCS(=O)(=O)C1 (configuration not stated) | -10 | 8 | 1 | -2 | x | x | x
Cc1ccc2nc3c(cc(S(=O)(=O)c4ccccc4)c(=N)n3Cc3ccco3)c(=O)n2c1 | 18* | 6 | 6 | -2 | 2 | -7 | 11
CC(=O)Nc1ccc(S(=O)(=O)NCCC(=O)OC(C)C(=O)NC2(C#N)CCCCC2)cc1 (configuration not stated) | 67* | 0 | 0 | 1 | -1 | 3 | -8
CC(C)(C)Cc1c(-c2ccco2)nc2ccc(Cl)cn12 | 2 | 3 | 4 | 5 | x | x | x
Cc1ccc(N(C)c2nc(N)nc(N)c2N=O)cc1 | 14* | 173* | 6 | 2 | 2 | -12 | 17*
O=C(NCCc1ccccc1)OCc1cn(Cc2cc(F)ccc2F)nn1 | -6 | 1 | 1 | 0 | x | x | x
C/C(Cn1cnc([N+](=O)[O-])n1)=N\NC(=O)c1ccccc1O | -3 | 0 | 1 | -1 | x | x | x
CCOc1ccc(NC(=S)N2CCC(C(=O)c3ccc(F)cc3)CC2)cc1 | 2 | -2 | 0 | 4 | x | x | x
CC(=O)OCc1nc2ccccc2s1 | 1 | -1 | -2 | -5 | x | x | x
N#Cc1ccc(/C=C2\CC3(OC(=O)C4CCCCC4)CCCN2C3)cc1 (configuration not stated) | -3 | -1 | -2 | -1 | x | x | x
O=[N+]([O-])c1ccc2nc(-c3ccncc3)[nH]c2c1 | 46* | -6 | -7 | -6 | -1 | 3 | 4
